From PubChem BioAssay
Calls of active or inactive are those of the source.

What was measured:
[1] = tested on: Wnt5a (protein binding on small-molecule microarray); experiment: small molecules binding Wnt5a protein – biophysical, small-molecule microarray, 635/667 nm fluorescence, primary screen (AID 1142); details: 635 nm fluorescence, higher = more signal;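 further: fluorescence read at 667 nm with signal to noise per printed feature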
[2] = ATP-based viability of Huh7 replicon cells – cell-based, CellTiter-Glo luminescence, basal, 48 h, cytotoxicity control for HCV replication inhibitor project, primary screen (AID 1143); details: higher = more signal, called active from +8 up or from −8 down;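 further: Huh7 hepatoma cells carrying a hepatitis C replication reporter with no stimulus; test concentration not given here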
[3] = basal CRE-LacZ reporter activity in PC12 – cell-based, unstimulated, primary screen (AID 1145); details: no forskolin, luminescence, 4.5 h, higher = more signal, called active from +8 up or from −8 down
[4] = forskolin-driven CRE-LacZ activity in PC12 – cell-based, CRE-LacZ reporter, forskolin-stimulated, primary screen (AID 1146); details: luminescence, 4.5 h, higher = more signal, called active from +8 up or from −8 down;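 further: PC12 cells with 6xCRE LacZ reporter stimulated by forskolin 10 µM; beta-galactosidase reporter signal reflecting CREB driven transcription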
[5] = molecular target: Streptavidin (Streptomyces avidinii) (UniProt P22629); experiment: compounds binding control protein streptavidin – biophysical, small-molecule microarray, 635/667 nm fluorescence, artefact control for SMM compound annotation, primary screen (AID 1147); details: higher = more signal;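 further: signal reflects streptavidin binding to arrayed compounds as a control protein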
[6] = probe aInhba binding on compound microarray – biochemical, small-molecule microarray, 635/667 nm fluorescence, primary screen (AID 1148); details: higher = more signal;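 further: score merges 667nm spot fluorescence with signal-to-noise for antibody binding to printed compounds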
Torsin-1A (Homo sapiens) [7] = molecular target: Torsin-1A (Homo sapiens) (UniProt O14656); experiment: TOR1A wild-type binding on microarray – cell lysate, small-molecule microarray, lysate, 635/667 nm, primary screen (AID 1149); details: COS7 hTOR1A-WT lysate, 635 nm fluorescence, higher = more signal
Torsin-1A (Homo sapiens) [8] = molecular target: Torsin-1A (Homo sapiens) (UniProt O14656); experiment: torsin A mutant lysate binding on microarrays – cell lysate, small-molecule microarray, COS7 lysate, 635/667 nm fluorescence, primary screen (AID 1150); details: COS7 hTOR1A mutant lysate, 635 nm fluorescence, higher = more signal;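 further: score pools 667 nm emission and signal to noise measuring lysate protein binding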
[9] = tested on: Sonic hedgehog protein (Shh); experiment: Sonic hedgehog microarray binding compounds – biochemical, small-molecule microarray, 635/667 nm fluorescence, primary screen (AID 1151); details: 635 nm fluorescence, higher = more signal;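 further: Shh protein binding to compounds spotted on small-molecule microarray slides; score combines spot fluorescence intensity with signal-to-noise across triplicate slides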
[10] = optical density shifts of acrAB sulA E. coli – strain DRC41, OD650, 48 h, E. coli filamentation inducer project, primary screen (AID 1152); details: higher = more signal, called active from +8 up or from −8 down;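 further: E. coli MC1000 strain DRC41 lacking acrAB efflux pump and sulA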
[11] = probe aLefty1 binding on compound microarray – biochemical, small-molecule microarray, 635/667 nm fluorescence, primary screen (AID 1153); details: higher = more signal;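 further: score merges spot fluorescence with signal-to-noise ratio from the scanned slide images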
[12] = plasmodial surface anion channel blockers, osmotic lysis – cell-based, P. falciparum Indochina, OD700, 1 h, primary screen (AID 1154); details: P. falciparum Indochina infected RBC osmotic lysis, higher = more signal, called active from +8 up or from −8 down
[13] = plasmodial surface anion channel blockers, osmotic lysis – cell-based, P. falciparum Indochina, OD700, 2 h, primary screen (AID 1155);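 further: lysis reports solute entry through the parasite surface anion channel PSAC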; details: P. falciparum Indochina infected erythrocytes, higher = more signal, called active from +8 up or from −8 down
[14] = changes in parasitized red cell lysis, either direction – P. falciparum Indochina, OD700, 3 h, PSAC antagonist project, primary screen (AID 1156); details: P. falciparum-infected erythrocytes, osmotic lysis, higher = more signal, called active from +8 up or from −8 down
[15] = plasmodial surface anion channel blockers, osmotic lysis – cell-based, P. falciparum Indochina, OD700, 18 h, primary screen (AID 1157); details: P. falciparum Indochina infected erythrocytes, osmotic lysis OD700, 18 h; higher = more signal, called active from +8 up or from −8 down
[16] = S6 kinase pathway phospho-S6 level changes – cell-based, A549, cytoblot, luminescence, serum-stimulated, primary screen (AID 1158); details: 5 h, higher = more signal;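 further: serum-stimulated A549 lung adenocarcinoma cells; signal is phosphorylated S6 detected by cytoblot immunostaining with HRP secondary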
[17] = molecular target: NADPH oxidase 2 (Homo sapiens) (UniProt P04839); experiment: compounds shifting NOX2 Amplex Red fluorescence – cell-based, HEK293-NOX2, PMA-stimulated, NOX inhibitor project, primary screen (AID 1159); details: 45 min, higher = more signal, called active from +8 up or from −8 down; further: test concentration not given here
[18] = molecular target: NADPH oxidase 4 (Homo sapiens) (UniProt Q9NPH5); experiment: compounds shifting NOX4 Amplex Red fluorescence – cell-based, HEK293-NOX4, tetracycline-induced, NOX inhibitor project, primary screen (AID 1160); details: HEK293-NOX4, Amplex Red H2O2 fluorescence, 45 min; higher = more signal, called active from +8 up or from −8 down
[19] = molecular target: NADPH oxidase 5 (Homo sapiens) (UniProt Q96PH1); experiment: compounds shifting NOX5 Amplex Red fluorescence – cell-based, HEK293-NOX5, NOX inhibitor project, primary screen (AID 1161); details: HEK293-NOX5, ionomycin, 45 min, higher = more signal
[20] = compound effects on lung adenocarcinoma cell viability – A549, calcein-AM fluorescence, 48 h, basal, profiling panel (AID 1162); details: higher = more signal; further: test concentration not given here

Streptavidin (Streptomyces avidinii), sequence (P22629 whole entry, looked up): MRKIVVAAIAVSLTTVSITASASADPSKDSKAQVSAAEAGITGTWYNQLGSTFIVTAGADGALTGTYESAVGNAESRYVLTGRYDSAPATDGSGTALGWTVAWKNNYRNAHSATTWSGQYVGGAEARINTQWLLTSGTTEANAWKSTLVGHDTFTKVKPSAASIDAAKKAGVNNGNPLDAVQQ
NADPH oxidase 2 (Homo sapiens), sequence (P04839 whole entry, looked up): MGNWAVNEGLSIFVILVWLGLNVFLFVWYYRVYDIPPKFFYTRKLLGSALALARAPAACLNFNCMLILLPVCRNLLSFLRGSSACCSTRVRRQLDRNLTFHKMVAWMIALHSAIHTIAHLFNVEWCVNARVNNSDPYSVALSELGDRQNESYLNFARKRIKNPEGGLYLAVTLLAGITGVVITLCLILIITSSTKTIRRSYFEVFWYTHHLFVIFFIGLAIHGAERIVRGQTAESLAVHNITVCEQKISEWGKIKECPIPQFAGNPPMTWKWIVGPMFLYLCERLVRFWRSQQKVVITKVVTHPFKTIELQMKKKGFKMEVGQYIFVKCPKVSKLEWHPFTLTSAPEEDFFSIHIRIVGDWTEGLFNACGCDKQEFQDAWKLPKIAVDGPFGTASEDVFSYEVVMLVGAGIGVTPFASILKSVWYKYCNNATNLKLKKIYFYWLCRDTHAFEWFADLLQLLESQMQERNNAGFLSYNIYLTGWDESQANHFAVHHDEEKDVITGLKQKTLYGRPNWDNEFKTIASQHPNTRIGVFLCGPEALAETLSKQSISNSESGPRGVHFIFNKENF
NADPH oxidase 5 (Homo sapiens), sequence (Q96PH1 whole entry, looked up): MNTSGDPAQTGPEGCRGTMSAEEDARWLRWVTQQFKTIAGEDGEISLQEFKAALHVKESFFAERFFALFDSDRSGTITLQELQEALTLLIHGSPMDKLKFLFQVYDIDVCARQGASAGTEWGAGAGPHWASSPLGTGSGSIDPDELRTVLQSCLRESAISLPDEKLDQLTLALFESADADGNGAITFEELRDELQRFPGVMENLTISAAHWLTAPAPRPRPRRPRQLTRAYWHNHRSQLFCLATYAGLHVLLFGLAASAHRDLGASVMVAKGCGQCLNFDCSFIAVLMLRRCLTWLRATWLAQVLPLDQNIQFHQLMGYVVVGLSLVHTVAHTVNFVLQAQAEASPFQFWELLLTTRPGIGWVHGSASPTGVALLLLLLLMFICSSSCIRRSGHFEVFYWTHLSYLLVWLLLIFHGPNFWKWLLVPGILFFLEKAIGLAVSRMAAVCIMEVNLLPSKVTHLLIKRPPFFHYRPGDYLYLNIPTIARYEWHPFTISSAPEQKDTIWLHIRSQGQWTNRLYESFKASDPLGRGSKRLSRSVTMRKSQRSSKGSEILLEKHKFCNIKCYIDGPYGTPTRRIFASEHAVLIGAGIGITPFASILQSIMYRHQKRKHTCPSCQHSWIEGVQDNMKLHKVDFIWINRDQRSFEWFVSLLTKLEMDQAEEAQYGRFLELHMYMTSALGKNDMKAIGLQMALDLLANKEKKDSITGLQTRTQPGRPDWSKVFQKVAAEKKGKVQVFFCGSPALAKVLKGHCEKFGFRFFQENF
Torsin-1A (Homo sapiens), sequence (O14656 whole entry, looked up): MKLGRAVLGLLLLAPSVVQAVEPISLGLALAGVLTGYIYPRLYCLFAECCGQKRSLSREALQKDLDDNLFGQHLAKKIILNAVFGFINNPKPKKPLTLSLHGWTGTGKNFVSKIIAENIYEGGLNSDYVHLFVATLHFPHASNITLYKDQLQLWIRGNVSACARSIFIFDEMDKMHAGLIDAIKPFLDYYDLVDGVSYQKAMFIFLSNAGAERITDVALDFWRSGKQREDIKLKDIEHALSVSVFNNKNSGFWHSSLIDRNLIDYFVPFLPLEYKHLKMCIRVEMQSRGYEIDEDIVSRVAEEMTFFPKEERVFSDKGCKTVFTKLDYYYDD
NADPH oxidase 4 (Homo sapiens), sequence (Q9NPH5 whole entry, looked up): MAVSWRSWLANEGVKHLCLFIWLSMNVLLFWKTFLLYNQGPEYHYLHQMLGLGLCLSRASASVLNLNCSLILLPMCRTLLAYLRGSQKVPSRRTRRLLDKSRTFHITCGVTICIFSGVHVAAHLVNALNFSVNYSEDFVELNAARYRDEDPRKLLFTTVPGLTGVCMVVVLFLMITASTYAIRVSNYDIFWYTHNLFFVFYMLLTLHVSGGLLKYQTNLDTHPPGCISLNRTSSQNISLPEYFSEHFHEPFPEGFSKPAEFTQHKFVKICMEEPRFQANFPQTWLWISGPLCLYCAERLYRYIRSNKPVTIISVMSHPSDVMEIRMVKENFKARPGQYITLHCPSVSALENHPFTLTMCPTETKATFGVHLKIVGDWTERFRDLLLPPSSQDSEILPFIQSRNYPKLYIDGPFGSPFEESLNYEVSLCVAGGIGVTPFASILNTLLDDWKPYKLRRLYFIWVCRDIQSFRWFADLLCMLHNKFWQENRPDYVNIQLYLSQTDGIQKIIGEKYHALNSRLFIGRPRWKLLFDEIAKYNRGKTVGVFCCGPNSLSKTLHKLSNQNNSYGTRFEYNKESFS

Row | SMILES | composite z-score [1] | z-score [2] | z-score [3] | z-score [4] | composite z-score [5] | composite z-score [6] | composite z-score (Torsin-1A (Homo sapiens) [7]) | composite z-score (Torsin-1A (Homo sapiens) [8]) | composite z-score [9] | z-score [10] | composite z-score [11] | z-score [12] | z-score [13] | z-score [14] | z-score [15] | z-score [16] | z-score [17] | z-score [18] | z-score [19] | z-score [20]
1 | C=C(CCCC)/C(=C/C[C@H](OC(=O)c1ccncc1)c1ccc(CO)o1)c1cnc2ccccc2c1 | 0.216 | -0.807 (inactive) | 3.77 (inactive) | -1.24 (inactive) | 0.783 | 0.212 | 0.378 | 0.324 | 1.95 | 0.822 (inactive) | 0.301 | 7.89 (inactive) | -0.0845 (inactive) | 1.04 (inactive) | -1.01 (inactive) | -0.367 | 2.49 (inactive) | 1.15 (inactive) | 0.737 | 0.942
2 | O=c1n(-c2ccccc2)c(=O)n2n1CC(COc1ccccc1)=C1[C@@H](CCc3ccccc3)OB(O)C[C@@H]12 | 0.455 | -1.84 (inactive) | 1.58 (inactive) | -1.67 (inactive) | 0.117 | 0.0756 | 0.717 | -0.0569 | 1.12 | 1.63 (inactive) | -0.206 | 2.27 (inactive) | -0.302 (inactive) | 0.622 (inactive) | -1.31 (inactive) | 0.642 | -0.513 (inactive) | -0.0712 (inactive) | -1.03 | 1.81
3 | O=C1c2ccccc2[C@@]2(Cc3ccccc3N(CC(F)(F)F)C2=O)[C@H](c2ccc(CO)cc2)N1Cc1ccccc1C(F)(F)F | -0.388 | -1.02 (inactive) | -0.556 (inactive) | -1.56 (inactive) | -1.04 | -0.224 | -1.41 | -0.322 | -0.643 | 1.43 (inactive) | -0.23 | 0.0937 (inactive) | -0.926 (inactive) | 0.593 (inactive) | -1.39 (inactive) | 0.936 | 0.0968 (inactive) | 0.396 (inactive) | 1.09 | 1.73
4 | O=C(NCC(F)(F)F)[C@@H]1c2ccccc2C(=O)N(C2Cc3ccccc3C2)[C@H]1c1ccc(CO)cc1 | -0.034 | -1.11 (inactive) | -0.295 (inactive) | -1.15 (inactive) | -1.25 | 0.106 | -0.0578 | 0.224 | -0.875 | 2.43 (inactive) | 0.0588 | 3.55 (inactive) | -0.483 (inactive) | 1.8 (inactive) | -0.683 (inactive) | 1.14 | 0.207 (inactive) | 1.23 (inactive) | -1.23 | 2.25
5 | C[N+](C)(C)CCCCNC(=O)[C@@H]1C[C@@H]2C(=O)NCC(=O)N2[C@@H]1c1cccc(OCCO)c1 | 0.857 | -1.08 (inactive) | -0.939 (inactive) | -0.689 (inactive) | 0.461 | 0.124 | 1.87 | 1.1 | 2.16 | 1.78 (inactive) | -0.221 | 2.68 (inactive) | -1.12 (inactive) | -2.75 (inactive) | -1.98 (inactive) | 0.855 | -1.42 (inactive) | -0.57 (inactive) | 0.766 | 1.59
6 | C=C(C1=CCN(S(=O)(=O)c2ccc(C)cc2)C1)[C@@H](OC(C)=O)[C@@H]1CCCN1S(=O)(=O)c1ccccc1[N+](=O)[O-] | 0.0375 | -4.37 (inactive) | 2.02 (inactive) | -1.11 (inactive) | -1.05 | -0.128 | -0.499 | -0.406 | 0.706 | 2.47 (inactive) | -0.109 | 26.3 (active) | 17 (active) | 0.77 (inactive) | 0.623 (inactive) | 0.993 | 0.0272 (inactive) | -1.36 (inactive) | 0.69 | -0.498
7 | COC(=O)c1c(CC[C@@H](CO)NC(=O)Nc2ccc(OC)cc2)oc(C(=O)Cc2ccccc2)c1C(=O)OC | 0.0603 | 0.566 (inactive) | 9.58 (active) | -0.453 (inactive) | 0.652 | -0.0531 | 0.462 | 0.943 | 0.97 | 1.7 (inactive) | -0.147 | 3.06 (inactive) | 1.01 (inactive) | 0.681 (inactive) | 0.458 (inactive) | -0.0632 | 1.31 (inactive) | 0.649 (inactive) | -2.22 | -1.27
8 | C=CCN1C(=O)[C@@]2(O[C@@H](CCO)[C@H]([Si](C)(C)c3ccc(OC)cc3)[C@H]2C)c2cc(N(C=O)c3ccccc3)ccc21 | 0.125 | -7.99 (inactive) | 16.9 (active) | -4.02 (inactive) | -0.387 | -0.0044 | 0.0589 | 0.0237 | 0.207 | 1.55 (inactive) | -0.16 | 24 (active) | 7.57 (inactive) | -0.599 (inactive) | 0.279 (inactive) | 0.183 | -0.477 (inactive) | 0.638 (inactive) | -0.174 | -3.16
9 | CC(C)(C)OC(=O)CC[C@@]12N=C(c3ccc(OCCCO)cc3)O[C@@H]1c1ccccc1N(Cc1ccccc1)C2=O | 0.215 | -4.37 (inactive) | 1.6 (inactive) | -1.25 (inactive) | -0.0873 | 0.222 | 0.488 | 0.516 | 0.657 | 0.94 (inactive) | 0.659 | 28.5 (active) | 29 (active) | 3.86 (inactive) | 2.24 (inactive) | 0.497 | 1.56 (inactive) | -0.266 (inactive) | -1.38 | -0.236
